Test system: CAMKK1
Conditions: concentration: 1 μM, replicates: in singlicate; n = 1
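Also: KINOMEscan kinase panel screen.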

Row | SMILES | %Inh [%]
1 | Fc1ccc(Nc2nccc(-c3c(-c4ccc(Cl)cc4)nn4ncccc34)n2)cc1F [GW829058] | 2
2 | CS(=O)(=O)CCNCc1ccc(-c2ccc3ncnc(Nc4ccc(OCc5ccccc5)c(Cl)c4)c3c2)o1.Cl [GW574783] | 0
3 | Cn1ccc2ncnc(Oc3ccc(NC(=O)Nc4cccnc4)c(Cl)c3)c21 | 20
4 | COc1ccc(NC(=O)c2ccc(-c3cc(-c4nnc(C)o4)ccc3C)cc2)cc1 [GW595885] | 0
5 | NC(=O)c1sc(-n2cnc3ccccc32)cc1OCc1ccccc1F [GSK1024306] | 0
6 | Fc1ccc(-c2ncn(CCCNCc3ccccc3)c2-c2ccncc2)cc1 | 0
7 | CCC(CC)(CC)n1cnc2c(N)ncnc21 [SKF-97620] | 0
8 | N#Cc1ccc(Oc2ccc(Nc3ncnc4cc[nH]c34)cc2Cl)cc1 | 6
9 | O=C(Nc1n[nH]c2nc(-c3ccco3)c(Br)cc12)c1ccc(CN2CCCC2)cc1.O=C(O)[C@H](O)[C@@H](O)C(=O)O [SB-742352] | 0
10 | COc1ccc(-c2nc3n(c2-c2ccncc2)CCC3)cc1 [SKF-104493] | 0
11 | O=C(NCCCN1CCCC1=O)c1cnc(NCc2cc(Cl)ccc2Cl)nc1NC1CCNCC1 | 4
12 | O=C(Nc1ccccc1)Nc1ccc(Oc2ccc3nccn3n2)cc1 | 0
13 | CCCc1ccc(S(=O)(=O)NC2CCN(c3ccnc(Nc4ccc(OC)cc4)n3)C2)cc1 (centres unmarked) [GSK1379737] | 0
14 | COC(=O)c1c(-c2ccccc2)c2cc(Cl)ccc2c(=O)n1Cc1ccc(S(C)(=O)=O)cc1 | 0
15 | CC(C)N1CCC(n2cnc(-c3ccc(F)cc3)c2-c2ccnc(N)n2)CC1 [SB-223132] | 21
16 | Nc1n[nH]c2nnc(-c3ccccc3)cc12 [SB-517389] | 0
17 | C[C@H]1CC[C@@H](C(=O)Nc2ccccc2)CN1c1cc(-c2ccc3c(N)n[nH]c3c2)nc(N)n1 [GSK2283293] | 7
18 | CN1CCC(n2cnc(-c3ccc(F)cc3)c2-c2ccnc(NC3CCNCC3)n2)CC1 [SB-229482] | 14
19 | Fc1cccc(COc2ccc(Nc3ncnc4sc(-c5ccc[nH]5)cc34)cc2Cl)c1 [GW707818] | 0
20 | O=C(Nc1ccccc1F)NC1CCN(c2ccnc(Nc3ccc(F)cc3)n2)C1 (centres unmarked) [GSK1379722] | 0
21 | Clc1ccc(-c2cc(-c3c[nH]nc3-c3ccccn3)ccn2)cc1 [GW681251] | 0
22 | COc1cc2ncnc(Nc3ccc(OCc4ccccc4Br)c(Cl)c3)c2cc1OC.Cl [GI261590] | 0
23 | Cl.Cl.c1ccc(-c2cc3ccncc3cc2OC2CCNCC2)cc1 [GSK1122999] | 0

Test system: CAMKK2
Conditions: concentration: 1 μM, replicates: in singlicate; n = 1

Row | SMILES | %Inh [%]
24 | Oc1ccc2ncnc(Nc3ccc(OCc4ccccc4)cc3)c2c1 [GI262866] | 0
25 | FC(F)(F)c1ccc(-c2cc(-c3c[nH]nc3-c3ccccn3)ccn2)cc1 [GW599550] | 23
26 | CCc1nc(-c2cccc(C)c2)c(-c2ccnc(NC(=O)c3ccccc3)c2)s1 | 7
27 | CN1c2ccc(-c3ccc(C(=O)NCCO)cc3)cc2-c2[nH]ncc2S1(=O)=O | 37
28 | O=C(c1ccc(-c2cc(-c3c[nH]nc3-c3ccccn3)ccn2)cc1)N1CCCC1 [GW792479] | 46
29 | COc1ccc(-c2oc3ncnc(N)c3c2-c2ccc(OC)cc2)cc1 [SB-589132] | 0
30 | CCc1nc(-c2cccc(N(C)S(=O)(=O)c3ccccc3)c2)c(-c2ccnc(Nc3ccc(N4CCN(C(C)=O)CC4)nc3)n2)s1 [GSK1645895] | 32
31 | Fc1cccc(COc2ccc(Nc3ncnc4cc[nH]c34)cc2Cl)c1 | 0
32 | Cl.c1ccc(Cn2ncc3cc(Nc4ncnc5ccccc45)ccc32)cc1 [GW273749] | 32
33 | COC(=O)c1cccc(NC(=O)NCCNc2ccnc(Nc3ccc(F)cc3)n2)c1 [GSK1379883] | 6
34 | Cl.c1ccc(Cn2ccc3cc(Nc4ncnc5ccccc45)ccc32)cc1 [GW275568] | 29
35 | COc1ccc(Nc2nccc(N3CCC(NC(=O)c4cccc(NC(C)=O)c4)C3)n2)cc1 (centres unmarked) [GSK1379732] | 26
36 | Nc1nccc2scc(-c3ccc4c(c3)CCN4C(=O)Cc3cc(F)ccc3F)c12 [GSK2587663] | 9
37 | Fc1ccc(Nc2nccc(-c3c(-c4ccc(Cl)cc4)nn4ncccc34)n2)cc1F [GW829058] | 5
38 | CS(=O)(=O)CCNCc1ccc(-c2ccc3ncnc(Nc4ccc(OCc5ccccc5)c(Cl)c4)c3c2)o1.Cl [GW574783] | 0
39 | Cn1ccc2ncnc(Oc3ccc(NC(=O)Nc4cccnc4)c(Cl)c3)c21 | 11
40 | COc1ccc(NC(=O)c2ccc(-c3cc(-c4nnc(C)o4)ccc3C)cc2)cc1 [GW595885] | 0
41 | NC(=O)c1sc(-n2cnc3ccccc32)cc1OCc1ccccc1F [GSK1024306] | 10

Row | SMILES | %Inh [%]
42 | Fc1ccc(-c2ncn(CCCNCc3ccccc3)c2-c2ccncc2)cc1 | 0
43 | CCC(CC)(CC)n1cnc2c(N)ncnc21 [SKF-97620] | 0
44 | N#Cc1ccc(Oc2ccc(Nc3ncnc4cc[nH]c34)cc2Cl)cc1 | 11
45 | O=C(Nc1n[nH]c2nc(-c3ccco3)c(Br)cc12)c1ccc(CN2CCCC2)cc1.O=C(O)[C@H](O)[C@@H](O)C(=O)O [SB-742352] | 0
46 | COc1ccc(-c2nc3n(c2-c2ccncc2)CCC3)cc1 [SKF-104493] | 0
47 | O=C(NCCCN1CCCC1=O)c1cnc(NCc2cc(Cl)ccc2Cl)nc1NC1CCNCC1 | 1
48 | O=C(Nc1ccccc1)Nc1ccc(Oc2ccc3nccn3n2)cc1 | 14
49 | CCCc1ccc(S(=O)(=O)NC2CCN(c3ccnc(Nc4ccc(OC)cc4)n3)C2)cc1 (centres unmarked) [GSK1379737] | 0
50 | COC(=O)c1c(-c2ccccc2)c2cc(Cl)ccc2c(=O)n1Cc1ccc(S(C)(=O)=O)cc1 | 14
51 | CC(C)N1CCC(n2cnc(-c3ccc(F)cc3)c2-c2ccnc(N)n2)CC1 [SB-223132] | 6
52 | Nc1n[nH]c2nnc(-c3ccccc3)cc12 [SB-517389] | 0
53 | C[C@H]1CC[C@@H](C(=O)Nc2ccccc2)CN1c1cc(-c2ccc3c(N)n[nH]c3c2)nc(N)n1 [GSK2283293] | 15
54 | CN1CCC(n2cnc(-c3ccc(F)cc3)c2-c2ccnc(NC3CCNCC3)n2)CC1 [SB-229482] | 26
55 | Fc1cccc(COc2ccc(Nc3ncnc4sc(-c5ccc[nH]5)cc34)cc2Cl)c1 [GW707818] | 16
56 | O=C(Nc1ccccc1F)NC1CCN(c2ccnc(Nc3ccc(F)cc3)n2)C1 (centres unmarked) [GSK1379722] | 3
57 | Clc1ccc(-c2cc(-c3c[nH]nc3-c3ccccn3)ccn2)cc1 [GW681251] | 0
58 | COc1cc2ncnc(Nc3ccc(OCc4ccccc4Br)c(Cl)c3)c2cc1OC.Cl [GI261590] | 0
59 | Cl.Cl.c1ccc(-c2cc3ccncc3cc2OC2CCNCC2)cc1 [GSK1122999] | 30
